Assay results published in PubChem BioAssay AID2289 (National Center for Advancing Translational Sciences (NCATS), 2010).
The whole screen tested about 340,000 compounds, of which about 3,300 (0.97%) were called active. Roughly 9% stayed inconclusive and do not appear here. Calls follow the shape of the dose curve; as a rule, active = well fitted inhibition curve with a large enough effect; inconclusive = small, poorly fitted or top-dose-only effect, or effect the other way; inactive = flat fitted curve, though single readings scatter. Some of the results follow.

test: qHTS Assay for Modulators of miRNAs and/or Inhibitors of miR-21; conditions: HeLa miR-21-FLuc reporter, luciferase luminescence, 48 h; actives lower the signal; also: nearly all actives have a fitted effect of over 55% in size
Excerpt: MLSCN Grant: 1 R21 NS059478-01 Assay Provider: Qihong Huang, The Wistar Institute NCGC Assay Overview: MicroRNAs (miRNAs) are endogenously encoded small (~20-25 nucleotides), nonprotein-coding RNAs that are involved in post-transcriptional repression of target messenger RNAs (mRNAs) (Le and Hannon, 2004). Estimated to be involved in the regulation of 30% of all protein-coding mRNAs (Filipowicz et al., 2008), miRNAs play a significant role in many biological processes including cellular differentiation and tissue development (Ghildiyal and Zamore, 2009).
NCGC Assay Protocol Summary: Reagents: HeLa cells stably expressing firefly luciferase (FLuc) under the control of a CMV promoter (upstream) and a miR-21 binding sequence directly downstream of the gene. These cells endogenously express miR-21. Control compounds used were compound C3 (provided by collaborator), N6-phenyladenosine (MP Biomedicals, 0215379625), and DMSO. Assay Summary: 6uL of HeLa miR-21-FLuc cells in assay buffer (DMEM, Invitrogen #21063-029; 10% FBS, HyClone #SH30071.03) were dispensed at 2000cells/well (3.3 x 10^5 cells/mL) into Greiner solid-white TC-treated 1536-well plates using a Multidrop Combi (Thermo Fisher Scientific). Plates were incubated for one hour at 37 degree Celsius, 95% humidity, 5% CO2. These assay plates were then treated with 23nL of compound or DMSO using a Kalypsys pin tool, which allows for delivery of a 24-point titration of each compound to the assay plate, with a final compound concentration ranging from approximately 40uM to 5pM. Assay plates were then incubated for 48 hours. After incubation, plates were allowed to come to RT for one hour prior to delivery of 3uL of 3X luciferase detection reagent. After a 15 minute incubation to allow for cell lysis, luciferase activity was measured using a ViewLux CCD imager (PerkinElmer), with an average exposure time of 2-12 seconds. Keywords: NIH Roadmap, MLPCN, MLSMR, qHTS, miR-21, microRNA, firefly luciferase, FLuc.
Potency is read from the fitted curve at half-maximal effect.

Potency, active:
O=S(=O)(Cc1cc(-c2ccc(Cl)cc2)no1)c1ccccc1 4.65 µM, Fc1ccc(-n2c(-c3ccc4c(c3)OCO4)n[nH]c2=S)cc1Cl 16.5 µM, CSc1ccccc1NC(=O)c1cccc(S(=O)(=O)N2CCN(C)CC2)c1 14.7 µM, CNc1oc(-c2ccc(Cl)cc2)nc1C#N 3.29 µM, O=C(CSc1nnc2ccc3ccccc3n12)c1ccc(F)cc1 9.27 µM, COc1cc(/C=N/N(C)c2ccccc2)ccc1O 2.61 µM, Clc1ccc2oc(-c3ccccc3)cc(=NCCCN3CCOCC3)c2c1 4.14 µM, Cc1ccc(-c2nc3ccccn3c2Nc2ccc3c(c2)OCCO3)s1 1.85 µM, CC(C)c1ccc(/C=N/Nc2ccc(C(=O)O)cc2)cc1 0.0465 µM, COc1cccc(C(=O)Nc2cc3c(cc2Br)OCCCO3)c1 2.07 µM, CCCCN(C(=O)Cc1cccs1)c1nnc(-c2cccnc2)s1 14.7 µM, Cc1ccc(/C=C(\C#N)C(=O)Nc2ccc(Br)cc2)o1 0.656 µM, C=CCNC(=O)/C=C/c1ccc(C(C)C)cc1 7.36 µM, C=CCNC(=S)NNC(=O)COc1ccc2cc(Br)ccc2c1 7.36 µM, CC(=O)c1sc(NC(=O)c2ccc(C(C)(C)C)cc2)nc1C 0.826 µM, Cc1cc(C(=O)N(C)C)sc1-c1ccccc1 5.21 µM, O=[N+]([O-])c1ccccc1Nc1nc(-c2cccnc2)cs1 18.5 µM, COc1ccc(N/C=C/C(=O)c2ccc3c(c2)OCO3)cc1OC 13.1 µM, O=C(Nc1ccccc1)Nc1ccc2ccccc2c1 2.93 µM, COc1cccc2oc3cc(C#Cc4ccccn4)ccc3c(=O)c12 2.93 µM, Fc1ccc(Nc2ccc(-c3ccc(F)cc3)nn2)cc1 3.29 µM, Nc1ccc(N=Nc2ccccc2Cl)c(N)n1 2.07 µM, O=C(Nc1ccc2oc(-c3ccc4ccccc4c3)nc2c1)c1cc(Br)ccc1Cl 16.5 µM, CCOc1ccc(NC(=O)Nc2cc(C)ccc2F)cc1 1.85 µM, COc1ccccc1CCCNC(=O)C1CCC(=O)N(Cc2ccccc2F)C1 (stereo not drawn) 14.7 µM, c1ccc(Nc2nc(-c3cccs3)cs2)nc1 0.293 µM, C=CCSc1ncc(C(=O)OCC)c(N)n1 16.5 µM, Brc1ccc(-c2csc(NC3=NCCCCC3)n2)cc1 10.4 µM, O=C(CSc1ccccc1)Nc1ccc2c(c1)OCO2 13.1 µM, CCNC(=O)CCCOc1ccc(Cl)cc1Cl 16.5 µM, Cc1ccc(Nc2nc(-c3ccncc3)cs2)cc1 0.656 µM, COc1ccc(C(=O)NCCc2c[nH]c3ccccc23)cc1 3.29 µM, Nc1nc(-c2cc3ccccc3o2)cs1 2.33 µM, CC(=O)COc1ccc2c(c1C)O/C(=C\c1ccco1)C2=O 3.69 µM, O=C(NCc1ccco1)c1cc(-c2cccs2)on1 5.85 µM, COc1cccc(OCc2cc(C(=O)N3CCN(c4ccccc4OC)CC3)no2)c1 16.5 µM, CC(C)Oc1cccc(C(=O)NC(=S)Nc2cccnc2)c1 13.1 µM, O=C(NCCc1c[nH]c2ccccc12)c1ccc(F)cc1F 9.27 µM, CC(=O)Oc1ccc(-c2csc(Nc3cccc(C)n3)n2)cc1 1.47 µM, NC(=O)c1ccsc1NC(=O)c1cc(=O)c2ccccc2o1 0.329 µM, Cc1ccc2nc(/C=C/c3cccc(F)c3)ccc2c1 0.521 µM, COc1cccc(/C(C)=N/N=C(\C)c2cccc(OC)c2)c1 4.14 µM, COc1cccc(C(=O)NCCn2ccc3ccccc32)c1 5.21 µM, Cc1cc(SCC(=O)c2ccccc2)nc(=O)[nH]1 4.14 µM, O=C(Nc1ccccc1Br)c1cc(=O)c2ccccc2o1 2.07 µM, O=C(NCCc1c[nH]c2ccccc12)c1ccc(Cl)cc1 7.36 µM, CC1=NN(C(N)=S)C(=O)C1N=Nc1ccc(C)cc1C (stereo not drawn) 3.69 µM, Cc1ccc2nc(-c3ccc(NC(=O)CN4C(=O)c5ccccc5C4=O)cc3)sc2c1 1.65 µM, c1ccc(-c2cnc(-c3cccnc3)o2)cc1 13.1 µM, Cc1ccc2nc(-c3ccc(NC(=O)CCN4C(=O)c5ccccc5C4=O)cc3)sc2c1 0.0927 µM, Nc1ccc(Nc2nc(-c3cc4ccccc4oc3=O)cs2)cc1 2.93 µM, Cc1ccsc1/C=N\NC(=O)c1cc(C(C)(C)C)[nH]n1 4.14 µM, COc1ccc(C2=NN(C(=O)CN3CCOCC3)C(c3nc4ccccc4[nH]3)C2)cc1 (stereo not drawn) 10.4 µM, COCCN1CCN(C(=O)c2cc(COc3cc(C)ccc3C)on2)CC1 11.7 µM, COc1ccc(COc2ccc3ccc(=O)oc3c2)cc1 2.93 µM, N/C(=N\O)c1ccc(N2CCN(c3ncccc3C(F)(F)F)CC2)nc1 4.65 µM, Cc1ccccc1OCCCn1c(=O)sc2ccccc21 6.56 µM, O/N=C/c1ccc(OCc2ccccc2F)c(Cl)c1 0.464 µM, Cc1ccc2nc(-c3ccc(NC(=O)CSc4nc(N)cc(=O)[nH]4)cc3)sc2c1 8.26 µM, COc1ccc(NC(=O)c2cc3ccccc3o/c2=N\NS(=O)(=O)c2ccc(C)cc2)cc1 3.29 µM, O=C(NN/C(=N/S(=O)(=O)c1ccc(Cl)cc1)c1ccccc1)c1cccc(Cl)c1 2.07 µM, COc1cc(C=O)ccc1OCc1cccc(Br)c1 14.7 µM, Cc1csc(Nc2ccc(Cl)cc2)n1 10.4 µM, Cc1c(C(=O)NNC(=S)Nc2cccc(Cl)c2)nnn1-c1ccccc1 16.5 µM, Cc1ccc2nc(-c3ccc(NC(=O)C(C)N4C(=O)c5ccccc5C4=O)cc3)sc2c1 (stereo not drawn) 1.17 µM, CCc1cc(C(=O)NNC(=S)Nc2cccc(C)c2)cs1 4.14 µM, Cc1cccc(Nc2nc3c(s2)CCCC3)c1 2.07 µM, Cc1nc(N)sc1-c1csc(Nc2ncccn2)n1 2.93 µM, O=C(Oc1ccc2c(c1)OCO2)c1ccc(F)cc1Cl 16.5 µM, COCCn1c(SCc2nc3ccccc3s2)nc2ccccc21 8.26 µM, COc1ccc(OCC(=O)Nc2cc(-c3nc4ccccc4s3)ccc2C)cc1 4.65 µM, CCn1c(C)cc(/C=C2/SC(=S)NC2=O)c1C 10.4 µM, O=C(O)c1ccc(N/N=C/C2=Cc3ccccc3OC2)cc1 1.17 µM, O=C(NCC1CCCO1)c1cc(-c2ccccc2F)no1 (stereo not drawn) 14.7 µM, O=C(Nc1ccccc1)c1ccc(-c2ccccc2Cl)o1 3.69 µM, Cc1ccc(C(=O)Cn2nnc3ccccc32)cc1 2.33 µM, O=c1oc2ccccc2cc1-c1ccc(O)cc1 4.65 µM, CN(c1ccccc1)c1nc2ccsc2c(=O)s1 12.6 µM, O=C(/C=C/Nc1ccc(F)cc1)c1ccc(Br)cc1 0.927 µM, COc1cc(N2Cc3ccccc3C2)ccc1C=O 5.21 µM, CNc1nc(-c2ccc3c(c2)CCN3C(=O)c2ccccc2C)cs1 4.65 µM, O=C(Nc1ccc2oc(-c3ccccc3Cl)nc2c1)c1ncn[nH]1 0.927 µM, O=C1CCn2nc(-c3ccc(Cl)cc3)cc2N1 6.56 µM, O=C(COc1ccc(F)cc1Br)N1CCc2ccccc21 1.26 µM, CCOC(=O)C1(Cc2cccc(OC)c2)CCCN(C(=O)CCN2CCCO2)C1 (stereo not drawn) 5.85 µM, O=C(Nc1nnc(S(=O)(=O)N2CCCC2)s1)c1ccc(F)cc1 3.69 µM, COc1ccc(-n2ncc3c(N4CCCc5ccccc54)ncnc32)cc1 0.414 µM, COCCNC(=O)c1ccc2c(Cl)c3c(nc2c1)CCC3 5.85 µM, CN(C(=O)c1ccco1)c1nnc(C23CC4CC(CC(C4)C2)C3)s1 8.26 µM, Nc1c(-c2nc(-c3cccs3)no2)nnn1-c1cccc(F)c1 0.208 µM, COc1ccccc1OCCCOc1ccc(C)cc1Br 14.7 µM, O=C(NCCCn1ccnc1)c1cc(-c2cccs2)on1 14.7 µM, Cc1cccc(CCNC(=O)c2ccc3c(c2)nc2n3CCOC2)c1 3.29 µM, Cc1nc(COC(=O)c2c(C)nn(-c3ccccc3)c2C)cs1 16.5 µM, Cc1ccc(/C(N)=N/OC(=O)c2ccc(Cl)cc2Cl)cc1 1.04 µM, COc1cc(/C=N/OCC(=O)NC2CCCCC2C)ccc1OCc1ccc(Cl)cc1 (stereo not drawn) 4.65 µM, CN1CCN(c2ccc(NC(=O)c3cc4ccccc4o3)cc2)CC1 0.927 µM, O=C(Nc1ccc2c(c1)CCC2)c1cccc(F)c1 4.14 µM, O=C(NNC(=S)Nc1ccccc1)c1ccc2ncccc2c1 8.26 µM, COc1ccc(/C=N/Nc2nncc3ccccc23)c(OC)c1 5.85 µM, CN(c1ccccc1)c1ccc(/C=N/N2CCOCC2)cc1 1.47 µM, CCOC(=O)c1c(C)[nH]c(N=Nc2ccc(OC)cc2)c1C 2.93 µM, Cc1cc(N(C)C)ccc1N=Nc1ccc2ncccc2c1 1.65 µM, CCCCOc1ccc(-c2csc(N)n2)cc1[N+](=O)[O-] 1.47 µM, CCN(CC)CCn1c2ccccc2c2nc3ccc([N+](=O)[O-])cc3cc21 14.7 µM, CCOC(=O)c1c(C)oc2c1c(C(c1ccncc1)N1CCOCC1)c(O)c1ccccc12 (stereo not drawn) 16.5 µM, C/C(=N\Nc1ccccc1C(=O)O)c1ccncc1 8.26 µM, O=C(Nc1ccc(F)cc1F)c1ccc2ncsc2c1 13.1 µM
